Common to all, as to experiment: PBM binding z-score (relative to random genomic background probes); higher = stronger binding; sequences stand for … in GC…GCGATTGACAGCGTAGAATGAAGG
In test [1] the test system is FXR:RXRa (NR concentration 270 nM, RXRa partner concentration 90 nM). In a few lines: (§1)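 Antibodies against each partner of ligand-free nuclear receptor dimers (one per run) detected binding on custom Agilent 4×180K protein-binding microarrays after 1 h incubation. The double-stranded probes had 34-nt variable regions carrying direct-repeat seeds, single-nucleotide variants, half-site ablations and random human genomic background sequences. Binding z-scores, from regression-normalized fluorescence, use the random background probes as reference.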

Test [2] relates to LXRa homodimer (NR concentration 270 nM). In a few lines: as §1
Test [3] deals with LXRb homodimer (NR concentration 270 nM). In outline:
as §1

Test [4] concerns PPARa:RXRa (NR concentration 270 nM, RXRa partner concentration 90 nM). In outline: as §1
In test [5] the test system is PPARg:RXRa (NR concentration 180 nM, RXRa partner concentration 90 nM). In outline:
as §1

For test [6], the system named is PPARg:RXRa 270nM:90nM, anti-RXR (NR concentration 270 nM, RXRa partner concentration 90 nM). In a few lines: as §1
The subject of test [7] is PPARg:RXRa 30nM:10nM, anti-RXR (NR concentration 30 nM, RXRa partner concentration 10 nM). In outline: as §1
For test [8], the system named is PPARg:RXRa 90nM:30nM, anti-RXR (NR concentration 90 nM, RXRa partner concentration 30 nM). In outline: as §1
In test [9] the test system is PPARg:RXRa DBDmut IVT, anti-RXR (DBD mutation: RXRa K156A/R161A, NR concentration 270 nM, RXRa partner concentration 90 nM). In a few lines:
as §1

Test [10] relates to PPARg:RXRa IVT, anti-PPARg (NR concentration 270 nM, RXRa partner concentration 90 nM). In outline: as §1
Test [11] deals with PPARg DBDmut:RXRa IVT, anti-PPARg (DBD mutation: PPARg1 K132A/R137A, NR concentration 270 nM, RXRa partner concentration 90 nM). In a few lines:
as §1

Test [12] has as its system PPARg DBDmut IVT, anti-PPARg (DBD mutation: PPARg1 K132A/R137A, NR concentration 270 nM). In a few lines: as §1
Test [13] has as its system PPARg homodimer (NR concentration 180 nM). In outline:
as §1

Test [14] has as its system PXR:RXRa (NR concentration 270 nM, RXRa partner concentration 90 nM). In outline: as §1
The test system of test [15] is PXR homodimer (NR concentration 270 nM). In outline: as §1
The subject of test [16] is RARa:RXR (NR concentration 270 nM, RXRa partner concentration 90 nM). In outline:
as §1

Test [17] has as its system RARa homodimer (NR concentration 270 nM). In a few lines:
as §1

Test [18] has as its system RARb:RXRa (NR concentration 270 nM, RXRa partner concentration 90 nM). In a few lines: as §1
Test [19] deals with RARb homodimer (NR concentration 270 nM). In outline: as §1

In the case of AGAATGAGGTTACTAAAGATCAGGGAAACGCTTG, the PBM binding z-score in test [1] came to 1.18; in test [2], 0.111; in test [3], 0.0247; in test [4], 2.5; in test [5], 1.81; in [6], 1.58. In addition, the PBM binding z-score in test [7] stood at 0.706; in test [8], 1.07; in [9], 3.7; in test [10] it was 2.84; in test [11], 0.939; in test [12] it was 0.661. The PBM binding z-score in [13] was found to be 0.271; in [14], 0.942; in test [15], 0.152; in test [16], 1.21; in test [17], 0.392; in test [18], 1.51. The PBM binding z-score in test [19] was determined as 0.777.
With GCTGCTAGGTCAACTGATGGTCATCTAAAGCTCG, the PBM binding z-score in test [1] was determined as 4.19; in test [2], 0.86; in test [3], 0.134; in [4] it was 3.75; in [5], 2.92; in test [6] it was 3.32. In addition, the PBM binding z-score in [7] was found to be 0.892; in [8] it was 2.34; in test [9], 5.18; in [10], 4.36; in [11], 0.236; in test [12], 0.14. For the same sequence, the PBM binding z-score in test [13] was 2.42; in [14], 2.17; in test [15] it was -0.491; in test [16], 3.74; in [17] it was 0.102; in test [18], 4.32. In test [19], this sequence registered a PBM binding z-score of 3.66.
For the sequence AGAATGAGGTTACCAAAGGTCAGGGAAACGCTTG, the PBM binding z-score was 6.02 in [1]; 8.17 in [2]; 0.893 in test [3]; 5.55 in test [4]; 5.51 in test [5]; 5.63 in test [6]. Further, the PBM binding z-score in [7] amounted to 3.27; in test [8] it was 4.99; in test [9], 4.16; in test [10], 4.54; in [11], 1.08; in test [12], 0.912. Besides, the PBM binding z-score in test [13] worked out at 4.43; in [14], 6.1; in test [15] it was 1.49; in [16] it was 6.53; in test [17] it was 1.28; in test [18], 4.91. Also, the PBM binding z-score in test [19] was found to be 5.13.
In the case of CCTCGGAGGACAACAGGAGGTCATAGCTGCCAGA, the PBM binding z-score is 2.31 in [1]; 4.2 in test [2]; -0.0136 in [3]; 0.961 in [5]; 1.16 in test [6]; 0.00805 in test [7]. The PBM binding z-score in [8] was 0.459; in test [9], 0.281; in test [10] it was 0.613; in test [11] it was -0.597; in test [12], -1.12; in test [13] it was 1.63. Besides, the PBM binding z-score in [14] worked out at 3.72; in test [15], 1.1; in test [16] it was 3.52; in test [17], 0.48; in [18], 2.93; in [19] it was 3.71.
As for ATATGTAGGTTAGCTGGGGTCCTTCAGACTAGGC, the PBM binding z-score in test [1] was 0.425; in test [2], -0.109; in test [3], 0.384; in test [5], 2.96; in test [6], 2.75; in [7], 0.715. The PBM binding z-score stood at 1.78 in [8]; 6.27 in [9]; 5.77 in [10]; 1.74 in test [11]; 2.65 in test [12]; 1.13 in test [13]. The PBM binding z-score in [14] was 1.33; in [15] it was 0.206; in test [16] it was 2.3; in test [17], 0.538; in test [18], 0.851; in test [19], 0.736.
Turning to ATCGAAAGGTCGACCAGGTGAGTATACACCGTTT, the PBM binding z-score in [1] was found to be 4.91; in [2] it was 0.21; in [3], 0.349; in test [5], 3.14; in test [6], 3.34; in [7], 1.16. Moreover, the PBM binding z-score in test [8] was determined as 2.44; in test [9], 0.539; in [10] it was 2.15; in test [11], 0.944; in [12] it was 0.642; in test [13], 1.28. For the same sequence, the PBM binding z-score in [14] is 2.8; in test [15] it was 0.258; in test [16], 3.62; in test [17], 0.621; in [18], 3.98; in test [19], 2.97.
For the sequence GTTACAGGGTCAAGGCCAGAGTACGCGTATTGAT, the PBM binding z-score stood at 6.43 in [1]; 0.317 in test [2]; 0.463 in [3]; 5.4 in test [5]; 5.66 in [6]; 2.09 in [7]. For the same sequence, the PBM binding z-score in [8] worked out at 4.49; in test [9], 3.09; in test [10] it was 4.35; in test [11], 0.698; in test [12] it was 0.735; in test [13] it was 2.94. The PBM binding z-score in test [14] was 3.92; in test [15], 0.672; in test [16], 4.89; in [17], 0.693; in [18] it was 4.52; in [19], 4.1.

(Values after the supplement of paper PMC6555819.)
